Compound activity as filed in PubChem.
In the library only some 3.8% were active in any assay of this set; here they are far more common.
HepG2 tox = qHTS for Inhibitors of TGF-b: Cytotox Counterscreen. HepG2 CAGA-GFP viability, ATP luminescence, 18 h. Potency, µM (series often up to 46.1 µM), for inactives: top-dose activity change, negative = cytotoxicity, hits mostly cytotoxic. 410,000 compounds, 0.76% hits
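CellTiter-Glo luminescence gave cytotoxicity after 18 hours at 37 degrees C. The cells were HepG2 CAGA-GFP in 1% FBS DMEM, stimulated with 500 pg/mL TGF-beta after compound addition. %Activity was normalised to no-cell wells (complete cell-killing) and DMSO (no toxicity), and curves were fitted and classified.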
ATXN2 expr inh = Primary qHTS for Inhibitors of ATXN expression; 360,000 compounds, 0.72% hits; HEK-293 ATXN2-luciferase reporter, luminescence, 24 h; Potency, µM (doses to about 57 µM), inactives show at the highest dose activity change, negative = inhibition, usual class: inhibitors; note: % is set by controls: 0 for no effect and ±100 for the full control effect; nearly all actives have a fitted effect of over 55% in size
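ATXN2-luciferase reporter cells (luciferase flanked by upstream and downstream ATXN2 gene portions) were treated 24 h at 37 °C with compounds at up to 57 uM. SteadyGlo luminescence gave expression; GF-AFC fluorescence gave viability.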
ATXN viability = Viability Counterscreen for Primary qHTS for Inhibitors of ATXN expression. S2 cells (HEK-293 line with an ATXN2-luciferase reporter) viability, CellTiter-Fluor protease fluorescence, 24 h. Potency, µM (doses to about 56.7 µM), hits mostly cytotoxic. 400,000 compounds, 0.49% hits; note: nearly all actives have a fitted effect of over 40% in size
HT1080 IDH1KD tx = qHTS for induction of synthetic lethality in tumor cells producing 2HG: qHTS for the HT-1080-IDH1KD cell line | HT-1080 IDH1 knockdown viability, ATP luminescence, 48 h | Potency, µM (doses to about 46.1 µM), for the others: at the highest dose activity, negative = toxicity, hits mostly cytotoxic | 360,000 compounds, 2% hits;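 note: 0% = DMSO wells and -100% = cell-free medium wells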
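Cytotoxicity counter-line: IDH1KD HT-1080, 48 h, CellTiter-Glo. Curves classed by r2, magnitude and activity.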
HT1080NT lethal = qHTS for induction of synthetic lethality in tumor cells producing 2HG: qHTS for the HT-1080-NT fibrosarcoma cell line | HT-1080-NT fibrosarcoma viability, CellTiter-Glo ATP luminescence, 48 h | Potency, µM (doses to about 46.1 µM), for the others: at the highest dose activity, negative = less viability, usual class: cytotoxic | 360,000 compounds, 1.6% hits | AID 686970, 2013;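 note: NT is the 2HG producing partner of a matched IDH1 knockdown line; 0% = DMSO-treated cells and -100% = media-only wells without cells; nearly all actives have a fitted effect of over 55% in size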
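Compounds were tested in concentration-response format on HT-1080-NT cells for 48 hours at 37 degrees C. Cell viability came from CellTiter-Glo luminescence; curves were classified by r2, response magnitude and activity.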
TGFb SMAD3 inh = qHTS for Inhibitors of TGF-b; HepG2 CAGA-GFP TGF-b/SMAD3 reporter, GFP fluorescence, 18 h; TGF-beta stimulated, 500 pg/mL final; Potency, µM (highest dose often 46.1 µM), for the others: at the top dose activity, negative = inhibition, actives largely listed as inhibitors; 410,000 compounds, 1.2% hits; AID 588855, 2011; note: % is set by controls: 0 for no effect and ±100 for the full control effect; nearly all actives have a fitted effect of over 65% in size
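Using HEPG2 CAGA-GFP reporter cells at 1000 cells/well, we pinned test compounds, stimulated with recombinant TGF-beta (500 pg/mL final) and measured total well GFP after 18 h.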
The depositor's hits bear a star; i = inactive; u = inconclusive; x = no result shown. Calls come from the whole dose curve; as a rule, active = well fitted curve in the direction sought with a large enough effect; inconclusive = small, poorly fitted or top-dose-only effect, or another doubt; inactive = no such curve, though single readings can be large; an effect the other way counts as inactive or inconclusive. Potency is the fitted concentration of half-maximal effect.

SMILES	HepG2 tox	ATXN2 expr inh	ATXN viability	HT1080 IDH1KD tx	HT1080NT lethal	TGFb SMAD3 inh
Brc1cccc[n+]1Cc1ccc(C[n+]2ccccc2Br)cc1	11%	x	x	x	x	5%
O=C1/C(=C/c2ccncc2)SC(=S)N1Cc1ccccc1	-46%	-31%	i	18µM*	23µM*	u
COc1cc(Cl)cc(/C=C/c2ccc3ccccc3n2)c1OC(C)=O	-67%	75%	i	15µM*	15µM*	-6%
CC(NC(=O)COC(=O)C1CCN(c2ccc(C(F)(F)F)cn2)CC1)c1ccc(F)cc1 (stereo unspecified)	10%	x	i	-8%	0%	3%
CCn1c(-c2ccccc2F)nc2cc(NC(C)=O)cc(C(=O)N3CCCCC3c3nccn3C)c21 (stereo unspecified)	x	x	i	x	x	x
Cc1ccc(S(=O)(=O)c2nnn3c2nc(N2CCN(c4cccc(C)c4C)CC2)c2ccccc23)cc1C	8%	x	x	x	x	0%
COCCNc1nc(N)c([N+](=O)[O-])c(Nc2ccc(F)cc2)n1	9%	-8%	i	15µM*	u	4%
Cc1ccc(C(=O)Nc2ccccc2C(=O)OCc2cc(=O)n3nc(C4CC4)sc3n2)cc1	2%	7%	i	x	x	18%
CN(C)c1ccc(-n2cccc2/C=C/[N+](=O)[O-])cc1	-3%	u	30µM*	6.5µM*	6.5µM*	11%
Cc1cccc(C)c1NC(=O)c1nc(S(=O)(=O)Cc2ccccc2F)ncc1Cl	-100%	x	x	x	x	u
CCOC(=O)N1C(=O)[C@](c2ccc(Cl)cc2)(C(C)C)N1C(=O)OCC	10µM*	u	u	-30%	-20%	u
CCN(CC(=O)NC(C)(C)C)C(=O)c1ccccc1SCC(=O)NC1CCCCCCC1	-23%	-12%	i	0%	6%	-23%
O=C(CNC(=O)c1ccc(S(=O)(=O)N2CCCC2)cc1)N/N=C/c1ccccc1Cl	26%	-8%	i	-8%	-7%	29%
COc1ccc(OCC(=O)NC(=S)Nc2ccc3c4c(cccc24)CC3)cc1	-9%	-7%	i	8%	4%	-1%
CC1=C(C(=O)c2ccccc2)C(c2ccc(OC(F)F)cc2)NC(=S)N1 (stereo unspecified)	-7%	-6%	u	15µM*	u	u
CC1=Nc2cc(C(=O)NCCc3ccc(Cl)cc3)ccc2Sc2ccc(C)cc21	-17%	x	x	x	x	8.9µM*
CCn1c2ccccc2c2cc([N+](=O)[O-])ccc21	-7%	-7%	i	-15%	1%	14%
Cc1ccc(NS(=O)(=O)c2ccc3c(c2)[C@H]2C=CC[C@H]2[C@@H](c2ccc(F)cc2)N3)cc1C	-22%	-19%	i	x	x	8.9µM*
COc1ccccc1-c1ccc2c(c1)C(C)(Cc1cc(Cl)ccc1C(F)(F)F)C(=O)N2 (stereo unspecified)	-102%	u	i	u	u	18µM*
CC1=C(C(N)=O)C(c2ccc(C(C)C)cc2)n2nc(SCc3ccccc3F)nc2N1 (stereo unspecified)	-1%	-21%	i	x	x	-3%
C[C@@H]1CN([C@@H](C)CO)C(=O)c2cc(NC(=O)CCC(F)(F)F)ccc2O[C@H]1CN(C)Cc1ccc(Cl)c(Cl)c1	-85%	u	u	23µM*	u	13µM*
Cc1cccc(COCC(Cc2ccccc2)N2CCN(C(=O)c3ccc(Cl)c(Cl)c3)CCC2=O)c1 (stereo unspecified)	-13%	u	u	u	-27%	u
COC(=O)C1=C(C)NC2=C(C(=O)c3ccccc32)C1c1cccc(OC)c1 (stereo unspecified)	-1%	x	i	-1%	13%	3%
Cc1ccccc1C(=O)N1CCN(c2ccccn2)CC1	-5%	-8%	i	19%	18%	2%
